High-throughput results as filed in PubChem.
FLuc counter: inhibits or activates purified firefly luciferase, miR-21 counter-screen; P08659; purified FLuc, Km substrates, luminescence inhibition; Potency, µM (doses to about 57.5 µM), for inactives: at the highest dose activity change, negative = inhibition, hits mostly inhibitors; actives 6.9% (n = 360,000); AID 588342;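 further: plate controls were vehicle for no effect and reference inhibitor for full effect; nearly all actives have a fitted effect of over 55% in size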
Target sequence (P08659 whole entry, looked up): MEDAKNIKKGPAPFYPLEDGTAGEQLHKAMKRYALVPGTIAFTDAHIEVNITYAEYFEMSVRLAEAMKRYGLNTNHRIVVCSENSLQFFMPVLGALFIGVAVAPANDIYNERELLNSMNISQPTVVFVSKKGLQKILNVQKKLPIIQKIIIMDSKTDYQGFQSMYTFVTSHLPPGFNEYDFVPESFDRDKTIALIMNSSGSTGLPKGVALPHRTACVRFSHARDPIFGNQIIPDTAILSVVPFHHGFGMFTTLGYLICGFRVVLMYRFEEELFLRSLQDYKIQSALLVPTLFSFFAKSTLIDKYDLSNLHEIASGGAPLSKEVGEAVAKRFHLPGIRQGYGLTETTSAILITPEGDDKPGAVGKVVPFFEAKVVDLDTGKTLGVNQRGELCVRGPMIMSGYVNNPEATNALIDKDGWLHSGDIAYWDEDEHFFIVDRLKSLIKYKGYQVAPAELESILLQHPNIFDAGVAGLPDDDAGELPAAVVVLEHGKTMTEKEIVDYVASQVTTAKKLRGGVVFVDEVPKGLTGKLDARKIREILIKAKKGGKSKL
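Purified P. pyralis luciferase, 10 nM final, with Km-level 10 uM D-luciferin and 10 uM ATP in 50 mM Tris acetate pH 7.5, 10 mM Mg acetate, 0.01% Tween-20, 0.05% BSA; 6-point qHTS titration about 60 µM downward; luminescence read.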
Luc counter: blocks Kinase-Glo luciferase, a counter-screen artifact; Q27757; Kinase-Glo luciferase, ATP luminescence, 8 min; Potency, µM (series often up to 38.3 µM), without a hit: at the highest dose activity change, negative = inhibition, hits mostly inhibitors; actives 0.28% (n = 200,000); further: on the % scale 0 is the no-effect control and ±100 the full control effect; nearly all actives have a fitted effect of over 60% in size
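Substrate mix (final 50 mM imidazole pH 7.2, 50 mM KCl, 7 mM MgCl2, 10 uM ATP, 0.01% Tween 20, 0.05% BSA) plus pin-tool compound, then Kinase-Glo detection mix; 8 min ambient, luminescence read.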
ELG1 genotox: genotoxicity induction in ELG1-luciferase HEK293T cells; HEK293T ELG1-luciferase reporter, luminescence, 16 h; Potency, µM (doses to about 46 µM), for inactives: at the highest dose activity change, positive = activation, most hits filed as activators; actives 1.3% (n = 330,000); further: % of control where 0% means no effect; nearly all actives have a fitted effect of over 60% in size
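Cells (2,000/well) expressing the ELG1-luciferase fusion are dosed by pin tool and kept 16 hr at 37 °C, 5% CO2. Signal comes from ONE-Glo luciferase reagent after 30 min at room temperature.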
Rab9 prom act: activators of Rab9 promoter | Potency, µM (titrated, usually from 9.22 µM), inactives show at the top dose activation, negative = inhibition, usual class: activators | actives 2.8% (n = 320,000) | Huh7 Rab9 promoter-luciferase reporter, luminescence, 24 h | AID 485297; further: % of control where 0% means no effect; nearly all actives have a fitted effect of over 60% in size
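Cells were plated at 1500 per well in reduced-serum medium with 10% FBS and left 2 h. Compound in DMSO was then added for 24 h at 37 °C. Reporter signal was read by luminescence after 10 min with luciferase detection reagent.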
NPC1 prom act: activators of NPC1 promoter | Huh7 NPC1 promoter luciferase reporter, 24 h | Potency, µM (doses to about 9.22 µM), for inactives: at the highest dose activation, most hits filed as activators | actives 2.4% (n = 320,000); further: % of control where 0% means no effect; nearly all actives have a fitted effect of over 60% in size
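Quantitative HTS used a cell-based reporter: Huh7 cells stably bearing the NPC1 promoter upstream of luciferase were treated with compounds for 24 h, and promoter activation was read as luminescence.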
SMN2 splice up: SMN2 splice variant enhancement; HEK293 SMN2-luciferase splicing reporter, luminescence, 30-36 h; Potency, µM (highest dose often 46.1 µM), for inactives: at the highest dose activity change, positive = activation, hits mostly activators; actives 2.8% (n = 210,000); further: % of control where 0% means no effect; nearly all actives have a fitted effect of over 55% in size
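HEK293 cells carry an SMN2 […]–luciferase reporter in which exon 7 inclusion puts luciferase in frame. Cells were plated 10-12 h before compound addition, then incubated 30-36 h at 37C. ONE-Glo luminescence was read; sodium butyrate at 4.5 mM final served as control.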
The depositor's hits bear a star; ? = inconclusive; . = no result given; [ ] = remark or other dose. Compounds with a hit are over-represented: about 7.4% of the library has one in this group of screens. The call rests on the fitted dose curve; in most records, active means well fitted curve in the direction sought with a large enough effect; inconclusive means small, poorly fitted or top-dose-only effect, or another doubt; inactive means no such curve, though single readings can be large; an effect the other way counts as inactive or inconclusive. Potency means the concentration at half of the fitted maximal effect.

SMILES	FLuc counter	Luc counter	ELG1 genotox	Rab9 prom act	NPC1 prom act	SMN2 splice up
CN1CC(O)C2=CC(=O)C(=O)C=C21 (stereo not drawn)	.	.	.	.	.	-6%
CCOc1ccc(NC(=O)/C(C#N)=C/c2cn(CC(=O)O)c3ccccc23)cc1	19µM*	.	1%	-2%	0%	.
COc1ccc(NC(=O)NCc2ccccc2F)cc1OC	-4%	2%	-1%	-2%	-2%	11%
CCOC(=O)c1cccc(NC(=O)Cn2c(=O)c3cccn3c3ccccc32)c1	-9%	.	.	.	.	.
O=C(NCCc1ccccc1Cl)c1cc2ccccn2n1	12µM*	.	.	.	.	.
COc1ccc(NC(=O)/C=C/c2ccc(F)cc2)cn1	11µM*	-1%	12%	?	?	?
CN1CCC(NC(=S)Nc2cccc([N+](=O)[O-])c2)CC1	2%	3%	-5%	2%	5%	-3%
COc1ccc(OC(=O)COc2ccc(C)cc2)cc1	?	3%	5%	-1%	15%	3%
CSc1nc2ccc(NC(=O)C3=NN(c4ccccc4)C(=O)CC3)cc2s1	19µM*	0%	0%	0%	6%	?
CCCCCc1c(O)nc(SCCN2CCOCC2)[nH]c1=O	0%	3%	-3%	11%	-1%	16%
CNC(=S)NNC(=O)c1cc(-c2cccnc2)nc2ccccc12	-16%	.	13%	-4%	15%	.
O=C(Cn1ncc2c3ccccc3n(Cc3cccc(Cl)c3)c2c1=O)Nc1ccc(F)cc1F	-8%	.	.	.	.	3%
O=C(c1cccc(F)c1)N1CCC2(CC1)CN(c1cccc(-c3ccccc3)c1)C2	.	0%	.	.	.	-48%
COc1ccc(C(=O)OCC(=O)c2ccc(C3CCCCC3)cc2)cc1	-13%	2%	6.5µM*	-24%	-11%	-85%
COCCn1c(C)cc(C(=O)CSc2nc3ccccc3c(=O)[nH]2)c1C	5.4µM*	-3%	?	1.6µM*	1.8µM*	?
COc1ccccc1C(=O)Nc1ccc(-c2nc3ccccc3s2)c(C)c1	3.8µM*	.	.	.	.	.
O=S(=O)(Nc1cccc(-c2ccc(N3CCOCC3)nn2)c1)c1ccc(F)c(C(F)(F)F)c1	9.5µM*	.	.	.	.	.
O=C1NC(=O)/C(=C\c2ccc(Cl)nc2)S1	15µM*	0%	?	?	?	.
O=C(Nc1cc(-c2nc3ccccc3s2)ccc1Cl)c1ccc2c(c1)OCO2	11µM*	-3%	6%	1%	-1%	8%
Cc1ccc(S(=O)(=O)n2c(N)nc3ccccc32)cc1	0%	.	0%	-6%	-1%	.
Cc1cc2c(cc1S(=O)(=O)Nc1cccc(C)c1C)n(C)c(=O)c(=O)n2C	-1%	.	1%	-2%	-4%	.
COc1ccccc1N1CCN(C(=O)CN2C(=O)COc3ccc(S(=O)(=O)N4CCC(C)CC4)cc32)CC1	-8%	.	.	.	.	-3%
CC(C)C(NC(=O)C1CCCCC1)C(=O)Nc1ccc2c(c1)OCCO2 (stereo not drawn)	6µM*	-8%	?	2µM*	1.1µM*	36%
O=C(OCCCCOC(=O)c1ccccc1)c1ccccc1	-1%	.	-2%	-6%	-7%	.
CN(C)S(=O)(=O)c1ccc(C(=O)NCCOc2ccccc2)cc1	13µM*	3%	?	2.8µM*	4µM*	11µM*
SMILES	FLuc counter	Luc counter	ELG1 genotox	Rab9 prom act	NPC1 prom act	SMN2 splice up
COc1ccc(-c2cccc(NS(=O)(=O)c3ccc(NC(C)=O)cc3)c2)nn1	-11%	.	.	.	.	.
O=C(O)/C=C/C(=O)Nc1ccc(-c2ccccc2)cc1	6.7µM*	1%	14%	28%	16%	21%
COc1cccc(OCC(=O)NC2CC(=O)N(c3cccc(OC)c3)C2)c1 (stereo not drawn)	0%	.	.	.	.	.
CCCCCCc1ccc(-c2ccc(C#N)cc2)cc1	.	.	.	.	.	-5%
CCN(CC)c1ncnc2c1[nH]c1ccccc12	-19%	-3%	-7%	-11%	0%	-67%
Cc1c(-c2nc(-c3ccccc3F)no2)nnn1-c1cc(F)ccc1F	0.17µM*	.	.	.	.	.
Clc1ccc(-c2nnc(SCc3nc4ccccc4[nH]3)o2)c(Cl)c1	0%	-4%	-2%	1%	-3%	-26%
O=c1c2ccccc2ncn1CCCOc1ccccc1[N+](=O)[O-]	15µM*	.	?	3.5µM*	4µM*	.
Cc1cn2c(=O)cc(COc3ccc(NC(=O)COc4ccccc4)cc3)nc2s1	-4%	.	.	.	.	-2%
CCCCOc1ncnc2c1[nH]c1ccc(C)cc12	1.1µM*	.	?	?	?	.
COCC(C)Nc1ncnc2c1cnn2-c1cccc(Cl)c1 (stereo not drawn)	13µM*	.	.	.	.	.
COc1ccc(OC)c(C2C(C(=O)N3CCCCC3)=C(C)Nc3nc4ccccc4n32)c1 (stereo not drawn)	-5%	.	.	.	.	-7%
COc1ccc2ccccc2c1C(=O)/C=C\c1ccoc1	27µM*	-6%	0%	3%	-6%	-8%
COc1cccc(/C=N/Nc2nccnc2Cl)c1O	2.7µM*	11µM*	2.6µM*	-23%	-18%	-66%
COc1ccc(-c2noc(CCCC(=O)O)n2)cc1	11µM*	-1%	-1%	-17%	-17%	25%
CN(C(=O)COC(=O)c1cc2ccccc2oc1=O)C1CCCCC1	.	.	4%	.	.	.
CCOc1ccc2nc(N3CCC(C(=O)Nc4nnc(CC)s4)CC3)sc2c1	?	-3%	12µM*	4µM*	1.1µM*	2.2µM*
CCSc1nnc(NC(=O)c2ccccc2)s1	13µM*	-5%	?	3.2µM*	3.5µM*	11µM*
Cc1ccccc1NC(=O)Cc1nc(COC(=O)c2cccc([N+](=O)[O-])c2)cs1	-2%	.	-2%	13%	-6%	.
